# Experimental data published in PubChem BioAssay AID1276 (Columbia University Molecular Screening Center, 2008).
# In all, about 190,000 compounds went through this assay and about 2,000 (1.1%) were called active. Many of the other results were omitted from the sample, so actives are more common in it than they were. A number with no mark means an inactive call.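 The calls were made as follows: active = activation above a set limit, based on mean plus 3 SD of controls (cut at about 140% in these data); inconclusive = one replicate above the limit, the other below; inactive = the rest.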
# Test: activators of APP 5'UTR luciferase reporter, primary screen, SH-SY5Y cells (AID 1276)
# Settings: SH-SY5Y APP 5'UTR luciferase reporter, luminescence; at 2 µM; active compounds read high; zero percent = DMSO vehicle wells
row,Structure (SMILES),activation
1,O=C(Nc1ccc2c(c1)OCCO2)c1ccc(Cl)c(S(=O)(=O)N2CCCCC2)c1,30.1%
2,Cc1cc(C)n(Cc2cnc(N3CCOCC3)s2)n1,22.6%
3,CC(=O)n1cc([C@H]2C=C(C(=O)N3CCOCC3)O[C@@H](OCc3ccc(CO)cc3)C2)c2ccccc21,3.91%
4,Cc1cc(Cl)ccc1OCc1nc(-c2ccncc2)no1,95.7%
5,CCc1nnc(NC(=O)CSc2nc(SC)ns2)s1,542% (active)
6,CC1CCCC(NC(=O)COC(=O)[C@@H]2CC(O)CN2S(=O)(=O)c2ccc3c(c2)OCCO3)C1C (some centres undefined),11.6%
7,CCOc1ccccc1N1CCN(C(=S)Nc2ccc(S(N)(=O)=O)cc2)CC1,11.8%
8,O=C(Nc1ccc(N2CCN(C(=O)C3CC3)CC2)cc1)c1cccs1,-0.31%
9,CC1=NNC(=O)C1CCC(=O)N/N=C\c1cccc(Cl)c1 (centres undefined),0.72%
10,O=C(O)CCCCc1nc2ccccc2s1,-11.6%
11,O=[N+]([O-])c1cc(Br)c(O)c(/C=N/Nc2nc3ccccc3s2)c1,12.5%
12,COc1cc([N+](=O)[O-])ccc1NC(=O)CN1CCCC1,-0.5%
13,O=C(O)c1ccc(N/N=C/c2cn(-c3ccccc3)nc2-c2cccs2)cc1,140% (active)
14,O=C(N/N=C/c1ccc(Cl)cc1)c1nc2ccc([N+](=O)[O-])cc2c(=O)[nH]1,5.49%
15,CCCCOc1ccc(C(=O)NCc2ccco2)cc1,4.26%
16,Cc1ccc(NC(=S)N2CCN(c3ncccn3)CC2)cc1C,2.51%
17,O=S(=O)(NCC1CCCO1)c1cnc(Cl)c(Cl)c1 (centres undefined),1.68%
18,O=C(Nc1ccn(Cc2ccccc2)n1)c1n[nH]c([N+](=O)[O-])c1Cl,129%
19,CC(=O)Nc1ccc(S(=O)(=O)N2CCN(c3ccc([N+](=O)[O-])c(NCCN4CCOCC4)c3)CC2)cc1,-6.4%
20,CCN(CC)C(=O)CSc1ncnc2c1cnn2-c1ccccc1,15.2%
21,COc1ccc(C(=O)Nc2nncs2)c(OC)c1,31.6%
22,Cc1cccc(OC(=O)c2sc3ncn(C)c(=O)c3c2C)c1,62.6%
23,Fc1ccc2nc(Nc3nc4c(s3)CCCC4)sc2c1,143% (active)
24,Cc1cc([N+](=O)[O-])ccc1NC1CCCC1,-0.84%
25,O=C(/C=C/c1ccc(N2CCOCC2)cc1)c1ccccc1,140% (active)
26,O=C1CCCc2c1nc(-c1cccc(Cl)c1)n2O,-94.3%
27,COc1cccc(CN(C)CC(=O)NCc2ccccc2Cl)c1OC,7.69%
28,Cc1nn2cc(-c3ccc(Cl)cc3)cnc2c1Br,208% (active)
29,c1csc(-c2nc(-c3ccncc3)no2)c1,55.4%
